# Pf growth 48h = Primary qHTS for delayed death inhibitors of the malarial parasite plastid, 48 hour incubation; AID 504832, 2011; Potency, µM (top dose mostly 28.7 µM), for the others: at the top dose activity change, negative = inhibition, usual class: inhibitors; 310,000 tested, 5.9% active; P. falciparum luciferase growth in erythrocytes, 48 h; active = well fitted inhibition curve with a large enough effect; inconclusive = small, poorly fitted or top-dose-only effect, or another doubt; inactive = no such curve, though single readings can be large or run the other way; also: potency is read from the fitted curve at half-maximal effect; % is scaled to controls: 0 for no effect and ±100 for the full control effect
#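 Firefly luciferase activity from engineered P. falciparum reports growth; inhibitors lower the luminescent signal. Cultures contained 2% hematocrit erythrocytes at 0.1% final parasitemia.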
# Pf growth 96h = Primary qHTS for delayed death inhibitors of the malarial parasite plastid, 96 hour incubation; 320,000 tested, 6.9% active; Potency, µM (titrated, usually from 28.7 µM), for inactives: at the highest dose activity change, negative = inhibition, usual class: inhibitors; P. falciparum luciferase reporter growth, 96 h; active = well fitted inhibition curve with a large enough effect; inconclusive = small, poorly fitted or top-dose-only effect, or another doubt; inactive = no such curve, though single readings can be large or run the other way; also: potency is read from the fitted curve at half-maximal effect; % is scaled to controls: 0 for no effect and ±100 for the full control effect
#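 Luminescence readout: decreased luciferase signal marks inhibited growth of reporter-expressing P. falciparum in infected red cells (2% hematocrit, 0.05% parasitemia final), exposed to compound two generations (96 h, 37 C, 5% CO2).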
# SARS PLpro yeast = qHTS of Yeast-based Assay for SARS-CoV PLP; S. cerevisiae expressing SARS-CoV PLpro, growth rescue; Potency, µM (doses to about 32.9 µM), inactives show at the top dose activity, positive = growth rescue, usual class: activators; 330,000 tested, 0.19% active; also: potency is read from the fitted curve at half-maximal effect; 0% is about no effect; nearly all actives have a fitted effect of over 55% in size
# Shiga toxin inh = A qHTS for Small Molecule Inhibitors of Shiga Toxin | Vero cells, Shiga toxin protein synthesis inhibition reporter | inhibition, % at 38.7 µM | 290,000 tested, 9.2% active | AID 2315, 2010; in the data active = inhibition mostly above about 28%, no sharp cut-off; inactive = mostly below about 43%; also: 0% is about no effect
# NS1 inh = qHTS Assay for Inhibitors of Influenza NS1 Protein Function; Potency, µM (doses to about 46.1 µM), for the others: at the top dose activity, positive = more growth; AID 2326, 2010; 270,000 tested, 0.4% active; also: potency is read from the fitted curve at half-maximal effect; actives are rising curves; nearly all actives have a fitted effect of over 50% in size
#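 Compounds were scored for reversing the slow growth caused by influenza A NS1 in S. cerevisiae, measured by optical density at 600 nm. Assay medium contained 2% galactose at pH 6.0; NS1-free yeast of the same strain were the positive control.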
# CHX counter = Cycloheximide Counterscreen for Small Molecule Inhibitors of Shiga Toxin; 300,000 tested, 12% active; AID 2314, 2010; cell reporter, cycloheximide protein synthesis inhibition counterscreen; max response, %; in the data active = max response mostly above about 13%, no sharp cut-off; inactive = mostly below about 14%; also: read at 38.3 µM for the half of the compounds with a filed dose; 0% is about no effect
# The depositor's hits bear a star; ? = inconclusive; / = not tested or not shown; [ ] = dose if it differs, or a comment. A selection: hits, their analogues and other compounds. The true share with any hit is near 21%. Unless noted, calls follow the shape of the full dose curve.
SMILES,Pf growth 48h,Pf growth 96h,SARS PLpro yeast,Shiga toxin inh,NS1 inh,CHX counter
Cn1c(=O)c2c(nc(NCC3CCCC(CN)C3)n2Cc2ccc(Cl)cc2Cl)n(C)c1=O (stereo not drawn),2.9µM*,2.9µM*,0%,-7,4%,0
Cc1ccn2cc(-c3cccc(NC(=O)C(C)C)c3)nc2c1,22%,21%,-1%,35,7%,23*
Cc1cc(Br)cc(Br)c1OCC(=O)NNC(=O)c1ccoc1C,23%,21%,2%,-20,-8%,-3
Cc1ccccc1C(=O)NNC(=S)NC(=O)c1ccccc1,?,?,-62%,28*,-137%,17*
COc1ccc(C2=NN(c3ccccc3)C(c3ccc(OC)c(OC)c3)C2)cc1 (stereo not drawn),-17%,?,4%,46*,?,20*
CCOC(=O)c1sc(SC)nc1N,44%,-2%,-2%,20,/,16*
COc1ccc(C(=O)NNS(=O)(=O)c2ccccc2)cc1OC,0%,-9%,-1%,/,-2%,-2
CCOC(=O)NC(Nc1cc(C)ccn1)(C(F)(F)F)C(F)(F)F,-7%,11%,2%,-1,12%,-4
Cc1ccccc1NC(=O)c1cccc(S(=O)(=O)N2CCOCC2)c1,21%,?,-4%,-5,8%,0
Cn1ncc(Cl)c1C(=O)Nc1ccc2c(c1)OCO2,31%,-2%,3%,47,2%,21*
CCOc1cc(C2C(C#N)=C(N)OC(C)=C2C(C)=O)c(Br)c(Br)c1OC(C)C (stereo not drawn),3.3µM*,8.3µM*,-17%,15,-2%,-3
O=C(CCS(=O)(=O)c1cccc2nsnc12)NCc1ccccc1Cl,7%,9.3µM*,-1%,33,-1%,-3
c1ccc(SCc2nc(-c3ccccn3)no2)cc1,131%,1%[5.75 µM],-8%,40*,-12%,58*
COc1cc(C2CC(=O)c3c(O)cc(O)cc3O2)ccc1O (stereo not drawn),-5%,?,-2%,-10,6%,-1
CCOc1ccc(C(=O)NC(=S)NCc2cccnc2)cc1,30%,10µM*,-1%,17,-6%,12
O=C(CSc1nnc(-c2ccccc2)n1Cc1ccco1)NCc1ccc2c(c1)OCO2,/,?,13%,-7,-3%,3
COc1ccc2nc(Cl)c(C#N)cc2c1,22%,17%,0%,27,1%,-3
COc1ccc(C(=O)/C=C/Nc2c(C)n(C)n(-c3ccccc3)c2=O)c(OC)c1,-18%,?,0%,-5,/,-2
Cc1ccc(C)c(NC(=O)c2ccccc2O)c1,?,?,-29%,54,-210%,22*
Cc1cccc(/C=c2\s/c(=C\C(=O)C(C)(C)C)[nH]c2=O)c1,?,2.1µM*,-23%,41,-76%,23*
Cc1ccc(N2CCN(C3=NC(=O)C(Cc4ccccc4)S3)CC2)cc1 (stereo not drawn),?,?,1%,-9,-10%,-1
Cc1[nH][nH]c(=O)c1C(c1c(C)[nH][nH]c1=O)c1cn(C)c2ccccc12,10µM*,15%,-3%,10,1%,6
CC(=O)Nc1cccc(NC(=O)Nc2ccc(F)cc2F)c1,3%,40%,3%,31,/,10
CN1C(=O)/C(=C\c2ccco2)N=C1c1ccc(Cl)cc1Cl,4%,21%,-2%,74*,8%,28*
CC1Cc2cc(/C(O)=C3/C(=O)C(=O)N(CCN4CCOCC4)C3c3ccc([N+](=O)[O-])cc3)ccc2O1 (stereo not drawn),24%,9.3µM*,-4%,27,-2%,15*
SMILES,Pf growth 48h,Pf growth 96h,SARS PLpro yeast,Shiga toxin inh,NS1 inh,CHX counter
O=C1CCN(c2ccc([N+](=O)[O-])cc2F)CC1,276%,57%,0%,22,/,3
CS(=O)(=O)N(Cc1ccccc1)c1ccc(C(=O)N2CCN(c3cccc(Cl)c3)CC2)cc1,?,/,2%,42,14%,22*
CN(C)CCN(C(=O)c1ccc2ccccc2c1)c1nc2ccc(F)cc2s1,38%,30%,-15%,57,-42%,18*
N#C/C(=C\c1ccc(OCC(N)=O)cc1)c1ccccc1,88%,12%,6%,88*,-7%,39*
COc1ccc(-n2ncc3c(Nc4cccc(C)c4)ncnc32)cc1,65%,20%[5.75 µM],3%,109*,-6%,15*
CN1CCN(C(=O)c2cc([N+](=O)[O-])ccc2Cl)CC1,201%,?,0%,-4,15%,1
CCC(C)N(C(=O)Cn1nnc2ccccc21)C(C(=O)Nc1ccc(F)cc1)c1cccc(OC)c1 (stereo not drawn),?,10µM*,-2%,-10,?,-2
Cc1cc2nnc(SCC(=O)Nc3ccc(Cl)cc3)n2c(N)n1,-7%,?,-2%,-12,10%,-1
CCOC(=O)c1cc2c(=O)n3ccccc3nc2n(Cc2ccco2)c1=NC(=O)c1cccc(OC)c1,?,?,0%,47,/,9
Cc1ccc(NC(=O)c2cc(=O)c3ccccc3o2)c(C)c1,76%,3%,-19%,-4,4%,2
O=C(CSc1cccc[n+]1[O-])Nc1ccc2c(c1)OCO2,-12%,-32%[5.75 µM],0%,13,/,5
CCCCCCCCCn1cc(C(C)=O)c(=O)[nH]c1=O,36%,145%,4%,-8,-7%,-1
CCC(=O)Nc1nnc(S(=O)(=O)N(C)c2ccccc2)s1,25%,?,1%,42,2%,-1
Cc1ccc(OCC(=O)Nc2cc(S(=O)(=O)N3CCCCC3)ccc2C)c([N+](=O)[O-])n1,2%,-16%,-9%,6,-4%,-2
O=C(O)c1ccc(CN2C(=O)c3ccc(Oc4ccc([N+](=O)[O-])cc4)cc3C2=O)cc1,6%,?,0%,21,19%,-2
CO/N=C/NC(=O)c1c(OC)ccnc1Oc1cccc(C(F)(F)F)c1,0%,?,2%,1,6%,-2
O=C(Nc1cc(Cl)cc2c1[nH]c1cnccc12)c1cccnc1,/,/,/,-6,/,-8
CCOc1ccccc1NC(=O)c1ccc2[nH]c(C)c(C)c2c1,15µM*,?,4%,43*,?,42*
CN(C)C(=S)SSC(=S)N(C)C,0.85µM*,0.76µM*,-27%,12,9%,23*
CC(C)c1ccc(C2C3=C(COC3=O)Nc3cc4c(cc32)OCO4)cc1 (stereo not drawn),1%,?,0%,-7,0%,-2
COc1ccc(C2=NN(C(=O)c3ccccc3)C(c3ccc(OC)c(OC)c3)C2)cc1OC (stereo not drawn),?,?,0%,-13,-1%,-2
CC(=O)c1ccc(NC(=S)NC(C)c2ccc(Cl)cc2Cl)cc1 (stereo not drawn),2.3µM*,?,-4%,-4,/,-3
Cc1ccc(-n2[nH]c(C)c(CCC#N)c2=O)cc1,-13%,-25%,-11%,-5,12%,-3
O=C(NN=C1CCCCCC1)c1cccnc1,8%,15%,0%,84*,/,31*
CC(C)(C)C(=O)CSc1nnc(Nc2ccccc2)s1,57%,-4%,1%,51,/,34*

# Screening data: PubChem, National Center for Advancing Translational Sciences (NCATS)
